Compound activity: PubChem, Broad Institute
PvdQ inh – blocks Pseudomonas aeruginosa PvdQ acylase activity | inhibition, % at 10 µM | purified PvdQ acylase, fluorescence plate reader | AID 488965 | 340,000 tested, 0.063% active; in the data active = inhibition above about 30%, passing the limit was not always enough; inconclusive = no clear call, values can overlap the other calls;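 note: 0% = vehicle neutral wells and 100% = reference inhibitor wells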
miR-122 sensor – miR-122 inhibition in Huh7 cells; Huh7 miR-122 Renilla luciferase sensor, 48 h; neutral wells = 0, positive control = 100; activation (reporter increase), % at 12.5 µM; 340,000 tested, 0.3% active;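 active = mean replicate activation score at least 90 and every replicate individually at or above 90; inconclusive = only one of the two criteria met; inactive = neither criterion met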;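 note: higher luciferase means less miR-122 activity so hits act as miR-122 inhibitors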
DENV2 CPE rescue – DENV2-induced cell death inhibition; CPE inhibition, % at 9.99 µM; 350,000 tested, 1.7% active; DENV2-infected cells, cytopathic effect rescue, plate reader; AID 651640; in the data active = CPE inhibition above about 20%, passing the limit was not always enough; inconclusive = no clear call, values can overlap the other calls; tested in BHK-21 cells;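 note: 0% = median of neutral control wells and 100% = median of positive control wells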
PGC1a acetyl inh – lowers PGC1a acetylation signal in U2OS cells | 350,000 tested, 0.17% active | inhibition, % at 15.6 µM | AlphaScreen anti-acetyl-lysine; with virally co-expressed GCN5 acetyltransferase;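 active = every replicate shows inhibition of at least 40%; inconclusive = mean inhibition at least 40% but some replicate below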;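 note: 0% = neutral control wells and 100% = positive control wells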
C2C12 statin – suppressors of simvastatin-induced myotoxicity in C2C12 myotubes. rescue of ATP level, % at 7.49 µM. ATP luminescence, 48 h; scaled: DMSO 0, geranylgeraniol control 100. AID 602340. 330,000 tested, 0.78% active;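 active = mean ATP rescue above about 67%, or every replicate alone reaching that limit, limit read from the data, passing the limit was not always enough; inconclusive = no clear call, values can overlap the other calls; inactive = mean under the limit and some replicate under it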;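 note: myotubes were challenged with 10 µM simvastatin during compound exposure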
* marks the source's active call; other numbers are inactive results; ? = inconclusive; . = no result shown; [ ] = remark or other dose. Hits are enriched below; roughly 2.2% of the tested compounds scored in any of these assays.

SMILES	PvdQ inh	miR-122 sensor	DENV2 CPE rescue	PGC1a acetyl inh	C2C12 statin
CCCC#Cc1ccc([C@@H]2[C@@H](CO)N3CCCCN(Cc4ccncc4)C[C@H]23)cc1	.	-1[16.7 µM]	47*	-6	19
CO[C@@H]1CN(C)C(=O)c2ccc(NC(=O)Nc3ccc(C(F)(F)F)cc3)cc2OC[C@@H](C)NC[C@@H]1C	.	.	-7	-9	.
COc1ccc(C(=O)Nc2nc3c(s2)CCCC3)cc1S(=O)(=O)N1CCCc2ccccc21	-15	115*	.	.	.
Cc1noc(C)c1NC(=O)Nc1ccc2c(c1)CC(=O)N([C@@H](C)CO)C[C@H](C)[C@H](CN(C)C(=O)Nc1ccc(C(F)(F)F)cc1)O2	.	30[16.7 µM]	-10	-1	-6
CN1C(=O)c2cc(NC(=O)C3CCCC3)ccc2OC[C@@H]2O[C@H](CC(=O)NCCc3ccncc3)CC[C@@H]21	.	.	10	.	.
C[C@@H]1CN([C@H](C)CO)C(=O)c2cc(C#C[C@@H](C)O)cnc2O[C@@H]1CN(C)Cc1cccc(F)c1	.	-10[16.7 µM]	-3	9	2
CC1(Cc2ccc3c(c2)OCO3)C(=O)Nc2c(Cl)ccc(Cl)c21 (centres undefined)	.	-5	-5	-29	88*
Cc1ccc(S(=O)(=O)N(C)C[C@@H]2Oc3ccc(NC(=O)C4CC4)cc3CC(=O)N([C@@H](C)CO)C[C@H]2C)cc1	.	39[16.7 µM]	-6	1	-7
O=S(=O)(Nc1ccc(Cl)cc1)c1ccc2c(c1)CCO2	1	123*	5	-2	.
C[C@@H]1CN([C@@H](C)CO)S(=O)(=O)c2ccc(C#Cc3ccccc3)cc2O[C@@H]1CN(C)C	.	5[16.7 µM]	-8	1	-8
O=C(C[C@@H]1CC[C@H]2[C@@H](COC[C@@H](O)CN2C(=O)c2cccnc2)O1)NCc1ccc(-c2ccccc2)cc1	.	1[16.7 µM]	27*	-2	6
O=C(NCC1CCCO1)c1ccccc1OCc1ccc(Cl)cc1 (centres undefined)	-11	-1	65*	-8	-7
CC(C)CC#Cc1ccc2c(c1)O[C@H](CN(C)Cc1ccc(F)cc1)[C@H](C)CN([C@@H](C)CO)S2(=O)=O	.	-24[16.7 µM]	16	-28	-107
Cc1noc(C)c1S(=O)(=O)N(C)C[C@H]1Oc2c(NS(=O)(=O)c3cn(C)cn3)cccc2C(=O)N([C@H](C)CO)C[C@H]1C	.	-1[16.7 µM]	-3	8	-16
COc1ccc(OC)c(S(=O)(=O)Nc2ccc(C(C)=O)cc2)c1	-11	100*	.	4	-5
CC(=O)c1ccc(N2CCN(C(=O)Cn3cnc(S(=O)(=O)N4CCCCC4)c3)CC2)cc1	-8	-1	4	-9	98*
Cc1csc(-c2nc3ccccc3n2C(C(=O)NC(C)(C)C)c2ccccc2)c1 (centres undefined)	.	.	22*	.	.
COCC(=O)N1[C@H](CO)[C@H]2c3ccccc3N(C(=O)c3ccncc3)C[C@H]21	.	12[16.7 µM]	8	6	-10
COCC(=O)N1[C@@H](CO)[C@@H](c2ccc(-c3cccc(OC)c3)cc2)C12CN(C(C)=O)C2	.	.	-3	-6	.
CCCC#Cc1ccc2c(c1)O[C@@H](CN(C)CC1CCCC1)[C@H](C)CN([C@H](C)CO)S2(=O)=O	.	.	60*	2	.
CN1c2ccc(-c3ccccc3F)cc2[C@H]2[C@H](CCN2S(=O)(=O)c2ccc(F)cc2)[C@H]1CO	.	39[16.7 µM]	65*	-8	-7
CNc1ccccc1C(=O)OCC(=O)c1ccccc1	-8	-1	32*	4	-17
COC(CN(C(=O)CCl)C(C(=O)NC1CCCCC1)c1ccccc1C)OC (centres undefined)	-14	.	.	.	.
O=C(Oc1c(CN2CCOCC2)cc(Cl)c2cccnc12)c1ccccc1Br	-2	-5	41*	17	8
CN(C)C(=O)C[C@@H]1CC[C@@H]2[C@H](COc3ccc(NC(=O)c4ccc(F)c(F)c4)cc3C(=O)N2C)O1	.	12[16.7 µM]	-10	0	-8
Cc1ccc(C(=O)Nc2ccc(C)c(S(=O)(=O)Nc3ccccc3Cl)c2)s1	7	413*	-6	.	.
CCS(=O)(=O)N[C@@H]1CC[C@@H](CC(=O)NCc2ccccn2)O[C@@H]1CO	.	.	3	8	-4
O=C(NC[C@H]1N[C@H](CO)[C@H]1c1ccccc1)c1ccccc1F	.	?	23*	4	7
